Article PMC12864922, “TDP-43 directly inhibits mRNA accumulation in neurites through modulation of mRNA stability”
Over roughly 9,900 sequences, “r (bound/input frequency ratio)” has its median near 0.7; the highest 2% begin near 6.5. This is one part of a sample in which the highest values are shown more often than they occur.

B1: ENSMUSG00000058297.291|Spock2|95:100 (ssRNA)
RNA: GGGAGUUCUACAGUCCGACGAUCGCUUCGAUAUCCGCAUGCUAAGAGAGAGAGAGAAAGAGAGAGAGAAUGAGAGAGAAUGAGAGAGAGAAUACCCGAGGGCCACCCUGAUGCCCAGGAAGAGUGAGGGCAGCCCCCACACACGUGGAAGAGGCUGGGCAGCUAGCUACUGGGGACCUUGUGCUGAGGCUUCCAGGACAAAGCCCCAGUCUGGCUCUCCCCCAGCCUCUCAGGGGCACUGGCUGGUCACAUCCACUGAGUAUUGAUCGGUUGGACUUUAGGGAAGAGCCUCCUCCUUCCCAUUCUCUUGCGGUCGCACUAGUGUGGAAUUCUCGGGUGUCAAGG
B2: ENSMUSG00000058297.292|Spock2|89:94 (ssRNA)
RNA: GGGAGUUCUACAGUCCGACGAUCGCUUCGAUAUCCGCAUGCUAAGAGAGAAAGAGAGAGAGAAUGAGAGAGAAUGAGAGAGAGAAUACCCGAGGGCCACCCUGAUGCCCAGGAAGAGUGAGGGCAGCCCCCACACACGUGGAAGAGGCUGGGCAGCUAGCUACUGGGGACCUUGUGCUGAGGCUUCCAGGACAAAGCCCCAGUCUGGCUCUCCCCCAGCCUCUCAGGGGCACUGGCUGGUCACAUCCACUGAGUAUUGAUCGGUUGGACUUUAGGGAAGAGCCUCCUCCUUCCCAUUCCUUUCCUCUUGCGGUCGCACUAGUGUGGAAUUCUCGGGUGUCAAGG
B3: ENSMUSG00000058297.294|Spock2|77:82 (ssRNA)
RNA: GGGAGUUCUACAGUCCGACGAUCGCUUCGAUAUCCGCAUGCUAAGAGAGAAUGAGAGAGAAUGAGAGAGAGAAUACCCGAGGGCCACCCUGAUGCCCAGGAAGAGUGAGGGCAGCCCCCACACACGUGGAAGAGGCUGGGCAGCUAGCUACUGGGGACCUUGUGCUGAGGCUUCCAGGACAAAGCCCCAGUCUGGCUCUCCCCCAGCCUCUCAGGGGCACUGGCUGGUCACAUCCACUGAGUAUUGAUCGGUUGGACUUUAGGGAAGAGCCUCCUCCUUCCCAUUCCUUUCUGCCACCCUGGACUCUUGCGGUCGCACUAGUGUGGAAUUCUCGGGUGUCAAGG
B4: ENSMUSG00000061578.830|Ksr2|59:63;101:105;176:180 (ssRNA)
RNA: GGGAGUUCUACAGUCCGACGAUCGCUUCGAUAUCCGCAUGCUAAUAGAAACAGCAUUCUGGCUCACAGUUUCAAAGGGCUCAGUCCAUAGCUGCCUGACUCACACAUUCUAGGCCUUUCUUGAGGCAAGUGUUCAUCAUGAUACACACAGGGUGAGGAGGAGUUUCUUCAUGGCAAACAGGAAGCAAAGAGCAAUACAGGAAAAGGUCAGGGGUGAGAACACACAUUGCCACUUCCUCCAGCUAGGACCUUUGAGCAUCACAUUGUGAAGCCAUCCAGGGACUUGGGGGUUAGGUCAGAGGUACUCUUGCGGUCGCACUAGUGUGGAAUUCUCGGGUGUCAAGG
B5: ENSMUSG00000032194.214|Kank2 (ssRNA)
RNA: GGGAGUUCUACAGUCCGACGAUCGCUUCGAUAUCCGCAUGCUAUUGUUGUUGUUUCUUUGUUUCUUUUCUUCAUAAAGAAGAAAAAGGAAACAACUUCUAGAUGUGCCUUGCGAUAGGGAGGACUUUGUCCUCUCAAGUCUCCCUGUCGUAUCCAGAUCACAGCUGAACCCACUGGGCCUUGGCGCCAAACCUCAGCAGGGCAGCAUUGAGACUCAUGGACUAAAGGAAAGUGUUCACUCUUCUAGACAAGUGGGUCUCUUGGUUUGAUGGAGUCUUACUCCGCUUGAGUUUUGUAGAAGGGGCUCUUGCGGUCGCACUAGUGUGGAAUUCUCGGGUGUCAAGG
B6: ENSMUSG00000029636.67|Wasf3|73:79;237:241 (ssRNA)
RNA: GGGAGUUCUACAGUCCGACGAUCGCUUCGAUAUCCGCAUGCUACCAUCCUGAUUUGGUGGGCUUGCCACGUAUCUGCGCAGCUGCCCCACGUCAGCUCUCUGCAAGAUCACUGGCACACACACUCAGUGAUGUCUUCCAACCAGUGGGUGAUACGUUUUCCUGUUUCUUCCCUUUGCAAAUUGAAUUCCAGGUAGAUAUGGUUGUAGAGGGGAAAGUUUAACAAAUCAGAAUGAAAUGUUUGUCUGUUUGCACACUGGGCCUGGUGGCCUCCAAGGAAAACACAACGAUCGUUUGCUUUCUCUCUCUUGCGGUCGCACUAGUGUGGAAUUCUCGGGUGUCAAGG
B7: ENSMUSG00000061578.1419|Ksr2|3:7;229:233 (ssRNA)
RNA: GGGAGUUCUACAGUCCGACGAUCGCUUCGAUAUCCGCAUGCUAAUCAUACAUCUUGAUUCUCCAUUUUCCUUCUGGACCACAUGUCUCUUCCUUUUCCUUUUUAGAUCUGUCUUGCUCUCUGUCUCUCUCACUCAUUGCCAACAUGUUGCUGGGAAAGAAUAUUUGAUUUAGAUGCCAAUCAGGAAGGCAAGUAGGAUGGAUGGAUGAGUGAGUGGAUAGGUAGGUAUAUAAAUGGAUGGAUGGGUGAUGGAUGGGUAAAUGAAUGGAUAGCAUACUGAAUGAAUGGAUGAUGGAUGAAUGGACUCUUGCGGUCGCACUAGUGUGGAAUUCUCGGGUGUCAAGG
B8: ENSMUSG00000029636.438|Wasf3 (ssRNA)
RNA: GGGAGUUCUACAGUCCGACGAUCGCUUCGAUAUCCGCAUGCUAGUGAAUGGAUGAUAGGUGGUGGAUGGUUGAGUGGGUGGAUUCAUGAUGGAUGGAUGGAUGGAUGGAUGGAUGGAUGGAUGGAUGAGUGGAUGGAUAAUAGGUUGAUGGGUGGAUAGGUAGAUGAGUGAAUAGAUAGAUAUAGAUCAGUGGGAGGAUUGGAAAGUAGGUGAAUGAAUGGAUGGCAGAUAGAUGGAUCAAUUACAGAUGGAUGGAUGCAUGGAAUAGAUAGGUGGAUGGGUGGUGGCUAGAAGGUGCCUGAGCUCUUGCGGUCGCACUAGUGUGGAAUUCUCGGGUGUCAAGG
B9: ENSMUSG00000029636.451|Wasf3 (ssRNA)
RNA: GGGAGUUCUACAGUCCGACGAUCGCUUCGAUAUCCGCAUGCUAUGGAUGAGUGGAUGGAUAAUAGGUUGAUGGGUGGAUAGGUAGAUGAGUGAAUAGAUAGAUAUAGAUCAGUGGGAGGAUUGGAAAGUAGGUGAAUGAAUGGAUGGCAGAUAGAUGGAUCAAUUACAGAUGGAUGGAUGCAUGGAAUAGAUAGGUGGAUGGGUGGUGGCUAGAAGGUGCCUGAGUCUGCACAUCACUGCACUGAGAAGGCAAAUGAGUACAUUAUACUAUUAGCACCAAACCCCAAGCUUCAGUAUUUAGAUCUCUUGCGGUCGCACUAGUGUGGAAUUCUCGGGUGUCAAGG

target: TDP-43 (Homo sapiens, UniProt Q13148 1-414); assay: RNA Bind-n-Seq with designed 260-mer pool; 25 mM Tris-HCl, 150 mM KCl, 3 mM MgCl2, BSA (printed 500 mg/mL), 20 units/mL SUPERase IN; pH not stated; 500 nM RNA pool, 1 h, 4 C; TDP-43 5, 50, 500 nM; high values mean tight binding; conditions: protein: recombinant; tags: SBP (GST cleaved off with PreScission; pGEX-GST-SBP)
Sequence (Q13148 whole entry): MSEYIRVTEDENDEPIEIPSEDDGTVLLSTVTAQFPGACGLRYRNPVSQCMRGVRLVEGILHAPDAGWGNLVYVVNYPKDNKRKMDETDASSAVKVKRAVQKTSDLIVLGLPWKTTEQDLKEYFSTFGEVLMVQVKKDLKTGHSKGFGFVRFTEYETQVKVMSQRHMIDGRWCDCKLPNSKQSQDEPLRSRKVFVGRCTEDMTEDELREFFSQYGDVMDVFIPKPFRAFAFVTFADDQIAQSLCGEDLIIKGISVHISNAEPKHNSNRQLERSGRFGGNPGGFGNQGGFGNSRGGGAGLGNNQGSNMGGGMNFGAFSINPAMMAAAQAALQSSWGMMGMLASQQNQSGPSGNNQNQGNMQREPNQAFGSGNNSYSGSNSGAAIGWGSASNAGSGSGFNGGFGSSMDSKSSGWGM
Summary of the method: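 Streptavidin beads captured recombinant SBP-tagged TDP-43 at 5, 50 or 500 nM, and the beads were incubated for 1 h at 4 °C with 500 nM of an in vitro-transcribed pool of 260-nt 3′ UTR oligos in 25 mM Tris-HCl, 150 mM KCl, 3 mM MgCl2, BSA and SUPERase IN. After washing, bound RNA was eluted with biotin, reverse transcribed, PCR-amplified and sequenced. Binding is reported as R, the mapped-read-normalized abundance of each oligo in the bound sample divided by its abundance in the input. Two independent protein batches served as duplicates.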

Compared with B1, B2 is lower in binding signal: 8.71 R (bound/input frequency ratio) for the first, 5.57 R (bound/input frequency ratio) for the second.

First: B3
Second: B4
The binding signal of the first is higher: 2.62 R (bound/input frequency ratio) for the first, 0.325 R (bound/input frequency ratio) for the second.

Compared with B5, B6 is higher in binding signal: 0.273 R (bound/input frequency ratio) for the first, 1.65 R (bound/input frequency ratio) for the second.

First: B7
Second: B8
The binding signal of the first is lower: 2.26 R (bound/input frequency ratio) for the first, 8.37 R (bound/input frequency ratio) for the second.

B9 was tested, and the binding signal was 4.65 R (bound/input frequency ratio).
